Test [1] has as its system Human papillomavirus type 1a protein E7 (residues 44-93). Briefly: small molecules binding HPV E7 44-93 – biochemical, small-molecule microarray, residues 44-93, 635 nm fluorescence, primary screen (AID 1108).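 Note: E7 fragment applied at 1 µg/mL in TBST for 1 h at 4 C; score combines spot fluorescence with its signal to noise ratio.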 The settings on record: fluorescence 635 nm, higher = more signal.
Test [2] is described as follows: hepatitis C replication reporter changes, two-sided – Huh7 cells, luciferase reporter, HCV replication inhibitor project, primary screen (AID 1109).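 Note: huh7 hepatoma cells harbouring a luciferase neomycin HCV replicon reporter; luciferase luminescence as measure of HCV replicon replication; test concentration not given here.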 The following applies: Huh7 HCV replicon luciferase reporter, 48 h; higher = more signal. Background: A reporter such as luciferase makes a cellular process visible.
Test [3] deals with Left-right determination factor 2 (Homo sapiens) (UniProt O00292). The test is described as follows: small molecules binding LEFTY2 protein – biochemical, small-molecule microarray, 635 nm fluorescence scan, primary screen (AID 1110). The settings on record: higher = more signal.
Sequence of Left-right determination factor 2 (Homo sapiens) (O00292 whole entry, looked up): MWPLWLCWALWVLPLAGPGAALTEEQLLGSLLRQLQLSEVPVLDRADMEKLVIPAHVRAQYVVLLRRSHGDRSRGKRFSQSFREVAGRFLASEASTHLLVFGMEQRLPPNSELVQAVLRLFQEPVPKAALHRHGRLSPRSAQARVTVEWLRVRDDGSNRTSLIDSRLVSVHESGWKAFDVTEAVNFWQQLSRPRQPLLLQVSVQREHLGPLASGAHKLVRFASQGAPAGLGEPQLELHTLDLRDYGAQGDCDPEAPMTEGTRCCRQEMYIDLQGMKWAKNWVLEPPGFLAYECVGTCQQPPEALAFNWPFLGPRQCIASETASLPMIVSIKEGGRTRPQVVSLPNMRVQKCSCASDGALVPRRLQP
The target of test [4] is Calmodulin-1 (Homo sapiens) (UniProt P0DP23). The test is described as follows: small molecules binding calmodulin-1 with EGTA – biochemical, small-molecule microarray, Cy5-labelled CALM1, profiling panel (AID 1111).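 Note: labelled calmodulin applied in Tris saline Tween buffer holding calcium plus EGTA and DTT.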 The following applies: Cy5-CALM1 binding fluorescence, higher = more signal.
The target is the same in test [5]. Briefly: small molecules binding Ca-loaded calmodulin-1 – biochemical, small-molecule microarray, Cy5-labelled CALM1, plus calcium, artefact control for SMM control-protein annotation, profiling panel (AID 1112).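 Note: score merges spot fluorescence with signal to noise from triplicate slides.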 The settings on record: Cy5-CALM1 binding fluorescence, higher = more signal.
Test [6] in a line: probe aWnt5a binding to arrayed compounds – biochemical, biotinylated probe, 635/667 nm fluorescence, primary screen (AID 1113).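 Note: score merges 667 nm fluorescence intensity with signal-to-noise per printed feature.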 The following applies: small-molecule microarray, higher = more signal.
Test [7] is described as follows: probe aShh binding to arrayed compounds – biochemical, biotinylated probe, 635/667 nm fluorescence, primary screen (AID 1114).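 Note: probe is biotin-labelled aShh protein from a stem cell growth factor screen; measures binding of labelled protein to compounds printed on the slide; score merges feature fluorescence at 667 nm with signal-to-noise.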 The settings on record: small-molecule microarray, higher = more signal.
The nature of test [8]: probe aNog binding to arrayed compounds – biochemical, biotinylated probe, 635/667 nm fluorescence, primary screen (AID 1115).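 Note: probe is biotinylated aNog protein used at 0.15 µg/mL for 1 h at 4 C; z-score combines 667 nm fluorescence of each spot with its signal to noise.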 The following applies: small-molecule microarray, higher = more signal.
Test [9] addresses Torsin-1A-interacting protein 1 (Homo sapiens) (UniProt Q5JTV8). The test is described as follows: compound microarray binding of lysate hLAP1 – cell lysate, small-molecule microarray, COS7 lysate, 635/667 nm fluorescence, primary screen (AID 1116). The settings on record: 635 nm fluorescence, higher = more signal.
The target of test [10] is Alpha-bungarotoxin (Bungarus multicinctus) (UniProt P60615). Briefly: compounds binding labelled alpha-BTX control protein – biochemical, small-molecule microarray, Alexa647 label, 635/667 nm fluorescence, artefact control for SMM control protein annotation, profiling panel (AID 1117). The settings on record: alpha-BTX-A647 binding fluorescence, higher = more signal.
Sequence of Alpha-bungarotoxin (Bungarus multicinctus) (P60615 whole entry, looked up): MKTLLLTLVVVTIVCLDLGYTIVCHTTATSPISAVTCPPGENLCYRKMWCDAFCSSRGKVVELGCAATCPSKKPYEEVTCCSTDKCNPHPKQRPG
The target of a further test is Albumin (Bos taurus) (UniProt P02769). The test is described as follows: compounds binding labelled BSA control protein – biochemical, small-molecule microarray, Alexa647 label, 635/667 nm fluorescence, artefact control for SMM control protein annotation, profiling panel (AID 1118).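 Note: score merges 667 nm emission intensity and signal-to-noise per printed compound spot.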 The following applies: BSA-A647 binding, fluorescence 635 nm, higher = more signal.
Sequence of Albumin (Bos taurus) (P02769 whole entry, looked up): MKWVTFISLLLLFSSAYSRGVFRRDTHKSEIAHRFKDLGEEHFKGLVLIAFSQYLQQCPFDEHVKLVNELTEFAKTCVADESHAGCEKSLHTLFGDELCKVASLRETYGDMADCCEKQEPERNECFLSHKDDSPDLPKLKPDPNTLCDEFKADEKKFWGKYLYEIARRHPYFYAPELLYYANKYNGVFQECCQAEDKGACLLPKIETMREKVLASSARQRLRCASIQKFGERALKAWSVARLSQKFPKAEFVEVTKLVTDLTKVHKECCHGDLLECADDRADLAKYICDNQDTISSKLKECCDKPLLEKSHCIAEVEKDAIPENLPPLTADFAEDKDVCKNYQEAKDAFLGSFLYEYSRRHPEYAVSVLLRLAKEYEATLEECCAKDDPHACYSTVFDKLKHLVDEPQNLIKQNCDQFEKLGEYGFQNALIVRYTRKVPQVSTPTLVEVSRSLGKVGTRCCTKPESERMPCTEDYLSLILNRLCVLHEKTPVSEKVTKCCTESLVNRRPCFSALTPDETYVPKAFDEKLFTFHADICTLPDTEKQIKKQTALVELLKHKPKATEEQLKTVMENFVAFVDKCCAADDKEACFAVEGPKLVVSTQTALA
The nature of test [11]: probe aXIP binding to arrayed compounds – biochemical, NeuroSMM set, 635/667 nm fluorescence, primary screen (AID 1119).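 Note: probe is the protein aXip251-270 applied at 1 µg/mL to compound-printed slides; binding of probe to printed compounds measured as 667 nm fluorescence plus signal to noise.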 The following applies: small-molecule microarray, higher = more signal, called active from +8 up or from −8 down.
A short description of test [12]: probe aNOTCH3 binding on compound microarray – biochemical, small-molecule microarray, 635/667 nm fluorescence, primary screen (AID 1120).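 Note: probe is a biotin-tagged antibody raised against NOTCH3 rather than NOTCH3 protein; score merges spot fluorescence near 667 nm with spot signal to noise.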 The following applies: higher = more signal.
A short description of test [13]: probe aNOTCH2 binding on compound microarray – biochemical, small-molecule microarray, 635/667 nm fluorescence, primary screen (AID 1121).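 Note: score merges feature fluorescence read at 667 nm with its signal to noise.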 The settings on record: higher = more signal.
Test [14] deals with Carbonic anhydrase 2 (Homo sapiens) (UniProt P00918). Briefly: compounds binding carbonic anhydrase 2 – biochemical, small-molecule microarray, Alexa647-labelled CAII, profiling panel (AID 1122). The settings on record: CAII-A647 binding fluorescence, higher = more signal.
Test [15] in a line: COS7 lysate on small-molecule microarray, probe aHis, 635 nm (AID 1123).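 Note: z-score combines 667nm fluorescence intensity with signal-to-noise per printed compound spot.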 The settings on record: COS7 cell lysate, fluorescence, higher = more signal.
A short description of test [16]: probe aLAP1 signal on lysate-treated microarray – cell lysate, small-molecule microarray, COS7 lysate, primary screen (AID 1124).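 Note: lysate comes from COS7 cells expressing LAP1 and is applied at 0.3 µg/mL; score merges spot fluorescence near 667 nm with signal-to-noise over triplicate slides.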 The following applies: probe aLAP1, fluorescence, higher = more signal.
The test system of the next test is Sam68 (KHDRBS1). The test is described as follows: compounds binding KHDRBS1 protein – biochemical, small-molecule microarray, 635 nm fluorescence, primary screen (AID 1125).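 Note: score merges 667 nm channel intensity with signal to noise over triplicate slides.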 The following applies: higher = more signal.
Test [17] relates to Chordin-like protein 2 (CHRDL2). The test is described as follows: compounds binding chordin-like 2 – biochemical, small-molecule microarray, 635 nm fluorescence, primary screen (AID 1126).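 Note: printed compound slides probed with Chrdl2 protein at 4 µg/mL for 1 h at 4 C; score merges 667 nm emission intensity with signal to noise over three replicate slides.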 The settings on record: fluorescence 635 nm, higher = more signal.
In test [18] the target is Concanavalin-A (Canavalia ensiformis) (UniProt P02866). The test is described as follows: compounds binding concanavalin A lectin – biochemical, small-molecule microarray, Alexa647 label, 635 nm, artefact control for SMM control protein annotation, primary screen (AID 1127).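 Note: z combines 667 nm emission intensity with signal-to-noise across three replicate slides.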 The settings on record: ConA-A647 binding fluorescence, higher = more signal.
Sequence of Concanavalin-A (Canavalia ensiformis) (P02866 whole entry, looked up): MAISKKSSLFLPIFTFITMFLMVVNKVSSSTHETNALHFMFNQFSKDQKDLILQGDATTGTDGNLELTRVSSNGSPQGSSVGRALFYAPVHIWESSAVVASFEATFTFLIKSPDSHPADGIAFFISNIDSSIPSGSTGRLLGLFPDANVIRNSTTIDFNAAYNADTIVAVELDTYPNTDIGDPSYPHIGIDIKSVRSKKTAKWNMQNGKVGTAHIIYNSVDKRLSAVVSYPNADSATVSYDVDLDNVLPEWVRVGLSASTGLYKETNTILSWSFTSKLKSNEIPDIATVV

Calls of active or inactive are those of the source.

Sequence of Torsin-1A-interacting protein 1 (Homo sapiens) (Q5JTV8 whole entry, looked up): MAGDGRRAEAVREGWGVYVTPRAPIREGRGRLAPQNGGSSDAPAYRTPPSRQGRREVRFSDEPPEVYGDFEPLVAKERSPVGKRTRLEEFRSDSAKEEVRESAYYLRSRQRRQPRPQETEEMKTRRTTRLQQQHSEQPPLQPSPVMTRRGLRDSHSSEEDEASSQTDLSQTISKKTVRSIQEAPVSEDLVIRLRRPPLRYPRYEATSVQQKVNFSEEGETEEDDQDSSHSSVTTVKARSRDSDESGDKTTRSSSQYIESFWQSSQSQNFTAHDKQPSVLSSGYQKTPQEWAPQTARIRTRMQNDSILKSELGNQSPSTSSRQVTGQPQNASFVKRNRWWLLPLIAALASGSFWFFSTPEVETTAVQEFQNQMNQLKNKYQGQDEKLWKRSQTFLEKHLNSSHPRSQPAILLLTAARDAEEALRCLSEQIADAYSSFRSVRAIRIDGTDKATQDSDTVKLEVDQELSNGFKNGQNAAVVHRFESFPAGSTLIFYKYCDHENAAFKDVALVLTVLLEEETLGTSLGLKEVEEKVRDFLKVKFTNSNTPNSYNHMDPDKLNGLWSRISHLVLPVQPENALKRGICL

In the case of `CCOC(=O)C[C@H]1[C@H](OC(=O)c2ccccc2-c2ccccc2)[C@@H](NC(=O)c2ccccc2)c2cc(OCCCO)ccc2N1C(=O)Cc1ccc(OC)cc1`, the composite z-score in test [1] is -0.12; in test [3] it was -0.0713; in test [4], -0.026; in test [5], -0.641; in test [6] it was -0.107; in [7], -0.289. The composite z-score in [8] was -0.0877; in test [9] it was 0.593; in [10] it was 0.66; in the test with Albumin (Bos taurus) it was -0.261; in [12] it was -0.0055; in test [13] it was 0.669. Further, the composite z-score in test [14] is -0.0956; in test [15], 0.428; in test [16], 0.368; with Sam68 (KHDRBS1), -0.0802; in test [17], 0.0666; in [18], 0.588. This compound came in with a z-score in test [2] of -1.31. Also, the composite Z-score in [11] is -0.0282 (inactive).

As for `NC(=O)NCC#Cc1ccc2c(c1)[C@]1(C(=O)N2)[C@H](c2ccc(O)cc2)N2[C@H](c3ccccc3)[C@H](c3ccccc3)OC(=O)[C@H]2[C@@H]1C(N)=O`, the composite z-score is -0.366 in test [1]; -0.749 in test [3]; -0.571 in test [4]; 0.261 in test [5]; -0.185 in test [6]; 0.0469 in [7]. The composite z-score in test [8] is 0.218; in [9], -0.757; in test [10] it was 0.387; in the test with Albumin (Bos taurus) it was -0.624; in test [12] it was -0.279; in test [13] it was 0.104. Moreover, the composite z-score in [14] was 0.263; in [15], 0.409; in test [16], -0.0995; with Sam68 (KHDRBS1), -0.144; in test [17], -0.162; in test [18], -0.608. This compound also registered a z-score in test [2] of 0.114. For the same compound, the composite Z-score in test [11] is 0.251 (inactive).

In the case of `COCCOC(=O)N1C(=O)[C@@]2(c3cc(C#Cc4ccc(OC)cc4)ccc31)[C@H](c1ccc(OCCO)cc1)N1[C@H](c3ccccc3)[C@H](c3ccccc3)OC(=O)[C@H]1[C@@H]2C(N)=O`, the composite z-score was 1.32 in test [1]; 0.701 in test [3]; 2.09 in [4]; 0.451 in [5]; -0.0792 in test [6]; 0.296 in test [7]. The composite z-score in test [8] is 0.683; in test [9] it was 1.36; in test [10], 2.23; with Albumin (Bos taurus) it was 0.641; in [12] it was 0.132; in test [13] it was -0.0404. For the same compound, the composite z-score in test [14] came out at 0.573; in [15], 0.441; in test [16], 0.617; with Sam68 (KHDRBS1), 1.35; in [17], 0.488; in test [18] it was 1.16. The compound further gave a z-score in test [2] of -2.33. The composite Z-score in [11] is 0.498 (inactive).

Consider `CN(C)CCCC[C@@H]1NC(=O)[C@H]2C[C@@H](C(=O)NCCCCCCNC(=O)CS)[C@@H](c3ccc(O)cc3)N2C1=O`, for which the composite z-score is 1.3 in [1]; -0.603 in test [3]; -0.445 in test [4]; -0.107 in test [5]; -0.221 in test [6]; 0.194 in test [7]. For the same compound, the composite z-score is -0.541 in test [8]; 2.53 in test [9]; -0.945 in test [10]; 0.468 with Albumin (Bos taurus); -0.159 in test [12]; -0.14 in [13]. Further, the composite z-score in test [14] is 0.802; in [15], 2.66; in test [16] it was 0.957; in the test with Sam68 (KHDRBS1), 0.457; in [17] it was -0.0412; in [18], -0.263. Moreover, the z-score in [2] was found to be 0.344. In addition, the composite Z-score in test [11] is -0.131 (inactive).

On to `COC(=O)c1ccc(OC)c(/C=C\CC(CCc2ccccc2)OC(C)=O)c1` (stereo not given), for which the composite z-score was -0.498 in [1]; -0.274 in test [3]; -0.42 in test [4]; -0.134 in test [5]; -0.152 in test [6]; -0.214 in test [7]. Besides, the composite z-score in test [8] was -0.192; in [9], -0.343; in test [10] it was 0.516; with Albumin (Bos taurus), 0.804; in [12], -0.272; in [13], -0.196. For the same compound, the composite z-score in test [14] was 0.557; in test [15], -0.14; in test [16] it was 0.275; with Sam68 (KHDRBS1), -0.0896; in test [17] it was 0.204; in test [18], 0.0426. The compound further came in with a z-score in test [2] of -1.1. Besides, in test [11], the composite Z-score was -0.376 (inactive).
